Laboratory results published in PubChem BioAssay (NCATS).
Results filed as inconclusive are left out. Activity calls are given as the source filed them. Calls follow the shape of the dose curve; as a rule, active = well fitted curve in the direction sought with a large enough effect; inconclusive = small, poorly fitted or top-dose-only effect, or another doubt; inactive = no such curve, though single readings can be large; an effect the other way counts as inactive or inconclusive.

Experiments:
HACAT = assay: qHTS assay to identify novel small-molecules to repurpose for Merkel cell carcinoma treatment (AID 1296009); conditions: MCC and control cell lines, CellTiter-Glo viability, 72 h; at 44.8 µM (top of the series) unless noted; also: nearly all actives have a fitted effect of over 60% in size
Outline: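 qHTS format: cells treated with library compounds in DMSO across 8 (NPC) or 11 (MIPE) concentrations. Readout after 72 hr at 37 degree celsius was CellTiter-Glo luminescence.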

C33A = assay: Primary qHTS to identify gynecologic anti-cancer compounds using libraries of approved drugs and bioactive compounds (AID 1345084); conditions: Gynecologic cancer cell panel viability, ATPlite luminescence, 48 h; series mostly up to 57.5 µM; also: % is scaled to controls: 0 for no effect and ±100 for the full control effect; nearly all actives have a fitted effect of over 55% in size
Outline: (§1)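 Cytotoxicity screen measuring ATP content by luciferase luminescence. Each compound is applied at five concentrations for 48 h at 37 C with 5% CO2.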

CAOV3 = assay: as above; conditions: Gynecologic cancer cell panel viability, ATPlite luminescence, 48 h; series mostly up to 57.5 µM
Outline: as §1

CASKI = assay: as above; conditions: Gynecologic cancer cell panel viability, ATPlite luminescence, 48 h; series mostly up to 57.5 µM
Outline: as §1

Es-2 = assay: as above; conditions: Gynecologic cancer cell panel viability, ATPlite luminescence, 48 h; series mostly up to 57.5 µM
Outline: as §1

HeLa = assay: as above; conditions: Gynecologic cancer cell panel viability, ATPlite luminescence, 48 h; series mostly up to 57.5 µM
Outline: as §1

Hek293T = assay: as above; conditions: Gynecologic cancer cell panel viability, ATPlite luminescence, 48 h, control line for the selectivity index; series mostly up to 57.5 µM
Outline: as §1

JEG-3 = assay: as above; conditions: Gynecologic cancer cell panel viability, ATPlite luminescence, 48 h; series mostly up to 57.5 µM
Outline: as §1

COc1cnc(-c2ccc(Cn3c(CC(C)(C)C(=O)O)c(SC(C)(C)C)c4cc(OC[C@@H]5Cc6ccccc6N5C(C)=O)ccc43)cc2)nc1
inactive: outcome (HACAT) | Potency (C33A) | Potency (CAOV3) | outcome (CASKI) | Potency (Es-2) | Potency (HeLa) | Potency (Hek293T) | Potency (JEG-3)

CC(=O)O[C@H]1C[C@@H](O)C(C)(C)C2C[C@@H](OC(C)=O)[C@@]3(C)C4=CCC(C(CO)CC(O)C5OC5(C)C)[C@]4(C)CCC3[C@]21C (stereo partly drawn)
inactive: outcome (HACAT) inactive [at 17.4 µM] | Potency (C33A) | Potency (CAOV3) | outcome (CASKI) | Potency (Es-2) | Potency (HeLa) | Potency (Hek293T) | Potency (JEG-3)

Cc1cn(C[C@H](N)C(=O)O)c(=O)n(Cc2ccsc2C(=O)O)c1=O
inactive: outcome (HACAT) | Potency (C33A) | Potency (CAOV3) | outcome (CASKI) | Potency (Es-2) | Potency (HeLa) | Potency (Hek293T) | Potency (JEG-3)

CC(=O)O[C@H]1[C@H](OC(=O)C(C)C)[C@]2(C)OC3(CC[C@]2(C)[C@H]2CCC[C@]4(CO4)[C@]12C)COC(=O)C3 (stereo partly drawn)
inactive: outcome (HACAT) inactive [at 17.4 µM] | Potency (C33A) | Potency (CAOV3) | outcome (CASKI) | Potency (Es-2) | Potency (HeLa) | Potency (Hek293T) | Potency (JEG-3)

C=CC(C)(CC/C=C(\C)C(=O)OC[C@H]1O[C@@H](OC(C)(C=C)CC/C=C(\C)C(=O)O[C@H]2[C@H](O)[C@@H](O)[C@H](OC(C)(C=C)CC/C=C(\C)C(=O)O)O[C@@H]2CO)[C@H](O)[C@@H](O)[C@@H]1O)O[C@@H]1O[C@H](CO)[C@@H](O)[C@H](O)[C@H]1O (stereo partly drawn)
inactive: outcome (HACAT) inactive [at 9.27 µM] | activity change, negative = cytotoxicity (C33A) -1.99% [at 11.6 µM] | activity change, negative = cytotoxicity (CAOV3) -17.5% [at 11.6 µM] | activity change, negative = cytotoxicity (CASKI) -16.7% [at 11.6 µM] | activity change, negative = cytotoxicity (Es-2) -6.19% [at 11.6 µM] | activity change, negative = cytotoxicity (HeLa) 2.2% [at 11.6 µM] | activity change, negative = cytotoxicity (Hek293T) -1.07% [at 11.6 µM] | activity change, negative = cytotoxicity (JEG-3) -1.18% [at 11.6 µM]

CC(=O)O[C@@H]1C[C@@H](C)[C@](O)(CCC2=CC(=O)OC2)[C@@]2(C)CCCC(C)(C)C12 (stereo partly drawn)
inactive: outcome (HACAT) | Potency (C33A) | Potency (CAOV3) | outcome (CASKI) | Potency (Es-2) | Potency (HeLa) | Potency (Hek293T) | Potency (JEG-3)

C[C@]1(OC(=O)/C=C/c2ccccc2)C[C@@H](O)[C@]2(O)C=CO[C@@H](O[C@@H]3O[C@H](CO)[C@@H](O)[C@H](O)[C@H]3O)[C@@H]21
inactive: outcome (HACAT) inactive [at 17.4 µM] | Potency (C33A) | Potency (CAOV3) | outcome (CASKI) | Potency (Es-2) | Potency (HeLa) | Potency (Hek293T) | Potency (JEG-3)

O=C(O)CC1CCC(c2ccc(-c3ccc(Nc4ccc(C(F)(F)F)nc4)cn3)cc2)CC1 (stereo not drawn)
inactive: outcome (HACAT) | Potency (C33A) | Potency (CAOV3) | outcome (CASKI) | Potency (Es-2) | Potency (HeLa) | Potency (Hek293T) | Potency (JEG-3)

CC(=O)OC/C(=C/C(=O)O)CC[C@@H]1C(CO)=CC[C@@H]2C(C)(C)CCC[C@@]12C
inactive: outcome (HACAT) | Potency (C33A) | Potency (CAOV3) | outcome (CASKI) | Potency (Es-2) | Potency (HeLa) | Potency (Hek293T) | Potency (JEG-3)

CC(C)c1ccc2c(c1)C(=O)CC1C(C)(C(=O)O)CCCC21C (stereo not drawn)
inactive: outcome (HACAT) | Potency (C33A) | Potency (CAOV3) | outcome (CASKI) | Potency (Es-2) | Potency (HeLa) | Potency (Hek293T) | Potency (JEG-3)

C[C@@H]1O[C@@H](O[C@H]2[C@H](OC(=O)[C@]34CCC(C)(C)C[C@H]3C3=CCC5[C@@]6(C)CC[C@H](O[C@@H]7O[C@H](CO[C@@H]8OC[C@H](O)[C@H](O)[C@H]8O[C@@H]8OC[C@@H](O)[C@H](O)[C@H]8O)[C@@H](O)[C@H](O)[C@H]7O)C(C)(C)C6CC[C@@]5(C)[C@]3(C)C[C@H]4O)O[C@H](CO)[C@@H](O)[C@@H]2O)[C@H](O[C@@H]2O[C@H](CO)[C@@H](O)[C@H](O)[C@H]2O)[C@H](O)[C@H]1O[C@@H]1OC[C@@H](O)[C@H](O[C@@H]2OC[C@@H](O)[C@H](O)[C@H]2O)[C@H]1O (stereo partly drawn)
inactive: outcome (HACAT) inactive [at 4.96 µM] | activity change, negative = cytotoxicity (C33A) 6.83% [at 6.55 µM] | activity change, negative = cytotoxicity (CAOV3) -0.37% [at 6.55 µM] | activity change, negative = cytotoxicity (CASKI) -2.72% [at 6.55 µM] | activity change, negative = cytotoxicity (Es-2) -1.37% [at 6.55 µM] | activity change, negative = cytotoxicity (HeLa) 0.0394% [at 6.55 µM] | activity change, negative = cytotoxicity (Hek293T) 6.55% [at 6.55 µM] | activity change, negative = cytotoxicity (JEG-3) 9.73% [at 6.55 µM]

CC1=CCC[C@@H]2[C@@](C)(CCc3ccoc3)[C@H](C(=O)O)CC[C@@]12C
inactive: outcome (HACAT) | Potency (C33A) | Potency (CAOV3) | outcome (CASKI) | Potency (Es-2) | Potency (HeLa) | Potency (Hek293T) | Potency (JEG-3)

O=C(/C=C/c1ccccc1)OC[C@H]1O[C@@H](OC(=O)c2cc(O)c(O)c(O)c2)[C@H](O)[C@@H](O)[C@@H]1O
inactive: outcome (HACAT) inactive [at 17.4 µM] | Potency (C33A) | Potency (CAOV3) | outcome (CASKI) | Potency (Es-2) | Potency (HeLa) | Potency (Hek293T) | Potency (JEG-3)

COc1cc(CCCO)ccc1O[C@@H]1O[C@H](CO)[C@@H](O)[C@H](O)[C@H]1O
inactive: outcome (HACAT) | Potency (C33A) | Potency (CAOV3) | outcome (CASKI) | Potency (Es-2) | Potency (HeLa) | Potency (Hek293T) | Potency (JEG-3)

COc1cc(O)cc2c1C(=O)OC(C)CCCCCCC2 (stereo not drawn)
inactive: outcome (HACAT) | Potency (C33A) | Potency (CAOV3) | outcome (CASKI) | Potency (Es-2) | Potency (HeLa) | Potency (Hek293T) | Potency (JEG-3)

Cc1oc(S(=O)(=O)N2CCCCC2)cc1NC(=O)Nc1ccccc1
inactive: outcome (HACAT) | Potency (C33A) | Potency (CAOV3) | outcome (CASKI) | Potency (Es-2) | Potency (HeLa) | Potency (Hek293T) | Potency (JEG-3)

CC(NC(=O)c1ccccc1N)C(=O)O (stereo not drawn)
inactive: outcome (HACAT) | Potency (C33A) | Potency (CAOV3) | outcome (CASKI) | Potency (Es-2) | Potency (HeLa) | Potency (Hek293T) | Potency (JEG-3)

Cc1c(C)c(NCC(=O)N(C)C2CCN(Cc3ccc(C(N)=O)cc3)CC2)c(C)c(C)c1N
inactive: outcome (HACAT) | Potency (C33A) | Potency (CAOV3) | outcome (CASKI) | Potency (Es-2) | Potency (HeLa) | Potency (Hek293T) | Potency (JEG-3)

C[C@@H]1O[C@@H](O[C@H]2[C@H](O)[C@@H](O)[C@H](OC[C@H]3O[C@@H](OC(=O)[C@]45CCC(C)(C)C[C@H]4C4=CCC6[C@@]7(C)C[C@@H](O)[C@H](O)[C@@](C)(CO)C7[C@H](O)C[C@@]6(C)[C@]4(C)CC5)[C@H](O)[C@@H](O)[C@@H]3O)O[C@@H]2CO)[C@H](O)[C@H](O)[C@H]1O (stereo partly drawn)
inactive: outcome (HACAT) inactive [at 9.27 µM] | activity change, negative = cytotoxicity (C33A) 15% [at 11.6 µM] | activity change, negative = cytotoxicity (CAOV3) -8.06% [at 11.6 µM] | activity change, negative = cytotoxicity (CASKI) -1.59% [at 11.6 µM] | activity change, negative = cytotoxicity (Es-2) -1.56% [at 11.6 µM] | activity change, negative = cytotoxicity (HeLa) 13.5% [at 11.6 µM] | activity change, negative = cytotoxicity (Hek293T) -2.97% [at 11.6 µM] | activity change, negative = cytotoxicity (JEG-3) -6.46% [at 11.6 µM]

C/C=C1/C[N+](C)([O-])C2Cc3c([nH]c4ccccc34)C(=O)CC1C2C(=O)OC (stereo not drawn)
inactive: outcome (HACAT) | Potency (C33A) | Potency (CAOV3) | outcome (CASKI) | Potency (Es-2) | Potency (HeLa) | Potency (Hek293T) | Potency (JEG-3)

NC1=NC2(c3cc(NC(=O)c4ccc(F)cn4)ccc3F)COCC2CS1 (stereo not drawn)
inactive: outcome (HACAT) | Potency (C33A) | Potency (CAOV3) | outcome (CASKI) | Potency (Es-2) | Potency (HeLa) | Potency (Hek293T) | Potency (JEG-3)

C=Cc1ccc(O[C@@H]2O[C@H](CO[C@@H]3O[C@@H](C)[C@H](O)[C@@H](O)[C@H]3O)[C@@H](O)[C@H](O)[C@H]2O)cc1
inactive: outcome (HACAT) inactive [at 17.4 µM] | Potency (C33A) | Potency (CAOV3) | outcome (CASKI) | Potency (Es-2) | Potency (HeLa) | Potency (Hek293T) | Potency (JEG-3)

COc1cncc(C#Cc2ccccn2)c1
inactive: outcome (HACAT) | Potency (C33A) | Potency (CAOV3) | outcome (CASKI) | Potency (Es-2) | Potency (HeLa) | Potency (Hek293T) | Potency (JEG-3)

C=C1CCC2(C(=O)OC3OC(CO)C(O)C(O)C3O)CCC3(C)C(=CCC4C5(C)CCC(OC6OC(CO)C(OC7OC(C)C(O)C(O)C7O)C(OC7OCC(O)C(O)C7O)C6O)C(C)(C)C5CCC43C)C2C1 (stereo not drawn)
inactive: outcome (HACAT) inactive [at 9.27 µM] | activity change, negative = cytotoxicity (C33A) 5.83% [at 11.6 µM] | activity change, negative = cytotoxicity (CAOV3) 1.68% [at 11.6 µM] | activity change, negative = cytotoxicity (CASKI) -6.54% [at 11.6 µM] | activity change, negative = cytotoxicity (Es-2) -3.02% [at 11.6 µM] | activity change, negative = cytotoxicity (HeLa) 11.1% [at 11.6 µM] | activity change, negative = cytotoxicity (Hek293T) 6.11% [at 11.6 µM] | activity change, negative = cytotoxicity (JEG-3) 12.2% [at 11.6 µM]

COC(=O)[C@]1(C)CCC[C@@]2(C)C(=O)CC[C@H]3C(=O)C=C(CC[C@@H]21)C3O (stereo partly drawn)
inactive: outcome (HACAT) | Potency (C33A) | Potency (CAOV3) | outcome (CASKI) | Potency (Es-2) | Potency (HeLa) | Potency (Hek293T) | Potency (JEG-3)

O=C(CC1CC(c2ccc(F)cc2F)=NO1)N1CCOCC1 (stereo not drawn)
inactive: outcome (HACAT) | Potency (C33A) | Potency (CAOV3) | outcome (CASKI) | Potency (Es-2) | Potency (HeLa) | Potency (Hek293T) | Potency (JEG-3)
